Assay [1] has as its target Sphingosine kinase 1 (Homo sapiens) (UniProt Q9NYA1). The settings on record: at 1 µM.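 Also: mean SPHK1 inhibition value reported from the GSK PKIS kinase panel screen.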
The target in assay [2] is T1, Sphingosine kinase 2 (Homo sapiens) (UniProt Q9NRA0).
T1 sequence (whole entry): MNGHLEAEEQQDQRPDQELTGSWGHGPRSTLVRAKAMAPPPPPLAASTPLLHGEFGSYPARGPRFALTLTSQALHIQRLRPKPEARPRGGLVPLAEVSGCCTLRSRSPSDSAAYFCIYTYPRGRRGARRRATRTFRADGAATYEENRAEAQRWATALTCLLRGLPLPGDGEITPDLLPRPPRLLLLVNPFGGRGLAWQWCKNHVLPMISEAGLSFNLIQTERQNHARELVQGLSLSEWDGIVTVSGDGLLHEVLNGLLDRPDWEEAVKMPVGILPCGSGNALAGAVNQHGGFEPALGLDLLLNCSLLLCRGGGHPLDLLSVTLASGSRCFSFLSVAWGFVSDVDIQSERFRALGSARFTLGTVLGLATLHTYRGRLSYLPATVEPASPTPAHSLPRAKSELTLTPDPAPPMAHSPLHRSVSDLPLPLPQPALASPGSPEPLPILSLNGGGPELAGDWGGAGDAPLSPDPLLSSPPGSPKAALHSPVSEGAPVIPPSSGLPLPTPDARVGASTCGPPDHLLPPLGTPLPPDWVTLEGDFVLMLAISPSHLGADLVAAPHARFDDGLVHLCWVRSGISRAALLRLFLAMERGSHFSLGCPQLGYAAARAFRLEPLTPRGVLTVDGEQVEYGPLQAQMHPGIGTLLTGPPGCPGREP
The settings on record: at 0.1 µM.

Assay [3] has as its target T1, Sphingosine kinase 2 (Homo sapiens). The settings on record: at 1 µM.
Assay [4] concerns the target Casein kinase II subunit alpha (Homo sapiens) (UniProt P68400). The settings on record: at 0.1 µM.
The target is the same in assay [5]. The settings on record: at 1 µM.
In assay [6] the target is T2, Inhibitor of nuclear factor kappa-B kinase subunit alpha (Homo sapiens) (UniProt O15111).
T2 sequence (whole entry): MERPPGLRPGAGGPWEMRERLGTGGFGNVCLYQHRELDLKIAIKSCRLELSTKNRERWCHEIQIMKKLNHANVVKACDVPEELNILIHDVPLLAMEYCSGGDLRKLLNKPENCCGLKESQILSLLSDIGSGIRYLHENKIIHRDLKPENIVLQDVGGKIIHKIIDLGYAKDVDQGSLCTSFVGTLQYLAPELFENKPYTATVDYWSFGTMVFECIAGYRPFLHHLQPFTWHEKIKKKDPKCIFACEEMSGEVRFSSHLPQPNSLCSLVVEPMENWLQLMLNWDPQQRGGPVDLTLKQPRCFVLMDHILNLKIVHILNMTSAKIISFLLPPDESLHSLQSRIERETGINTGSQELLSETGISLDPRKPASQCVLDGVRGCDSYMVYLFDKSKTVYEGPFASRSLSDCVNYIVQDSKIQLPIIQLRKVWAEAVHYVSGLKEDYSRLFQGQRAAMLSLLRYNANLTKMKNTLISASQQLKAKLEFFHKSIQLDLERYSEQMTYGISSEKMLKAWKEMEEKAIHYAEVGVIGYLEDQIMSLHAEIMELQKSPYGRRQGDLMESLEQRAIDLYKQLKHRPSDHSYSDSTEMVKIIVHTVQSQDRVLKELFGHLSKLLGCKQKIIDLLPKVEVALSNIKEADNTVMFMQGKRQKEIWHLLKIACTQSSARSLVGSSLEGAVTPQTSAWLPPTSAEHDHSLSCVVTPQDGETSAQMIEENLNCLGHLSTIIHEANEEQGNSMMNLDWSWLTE
The settings on record: at 0.1 µM.

The target in assay [7] is T2, Inhibitor of nuclear factor kappa-B kinase subunit alpha (Homo sapiens). The settings on record: at 1 µM.
Assay [8] has as its target T3, Inhibitor of nuclear factor kappa-B kinase subunit beta (Homo sapiens) (UniProt O14920).
T3 sequence (whole entry): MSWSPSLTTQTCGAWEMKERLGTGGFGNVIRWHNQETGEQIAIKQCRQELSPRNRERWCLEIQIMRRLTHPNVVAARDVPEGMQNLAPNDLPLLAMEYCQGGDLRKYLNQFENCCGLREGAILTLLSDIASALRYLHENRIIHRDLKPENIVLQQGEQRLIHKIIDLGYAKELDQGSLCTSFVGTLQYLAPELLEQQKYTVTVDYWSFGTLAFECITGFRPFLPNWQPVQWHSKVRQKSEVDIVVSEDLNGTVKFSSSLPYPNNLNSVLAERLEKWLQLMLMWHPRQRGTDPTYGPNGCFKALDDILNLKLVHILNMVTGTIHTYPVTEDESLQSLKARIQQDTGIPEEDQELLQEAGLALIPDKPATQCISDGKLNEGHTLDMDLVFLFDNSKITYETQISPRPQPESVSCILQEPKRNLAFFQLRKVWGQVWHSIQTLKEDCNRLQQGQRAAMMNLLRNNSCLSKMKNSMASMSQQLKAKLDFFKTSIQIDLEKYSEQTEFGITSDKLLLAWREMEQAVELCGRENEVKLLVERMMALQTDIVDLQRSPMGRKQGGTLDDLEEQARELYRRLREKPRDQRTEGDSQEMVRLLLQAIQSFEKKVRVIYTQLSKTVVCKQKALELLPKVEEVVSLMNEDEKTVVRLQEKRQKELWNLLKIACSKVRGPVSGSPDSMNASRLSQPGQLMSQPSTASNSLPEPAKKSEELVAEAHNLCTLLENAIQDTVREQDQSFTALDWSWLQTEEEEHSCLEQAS
The settings on record: at 0.1 µM.

Assay [9] concerns the target T3, Inhibitor of nuclear factor kappa-B kinase subunit beta (Homo sapiens). The settings on record: at 1 µM.
Assay [10] addresses T4, Inhibitor of nuclear factor kappa-B kinase subunit epsilon (Homo sapiens) (UniProt Q14164).
T4 sequence (whole entry): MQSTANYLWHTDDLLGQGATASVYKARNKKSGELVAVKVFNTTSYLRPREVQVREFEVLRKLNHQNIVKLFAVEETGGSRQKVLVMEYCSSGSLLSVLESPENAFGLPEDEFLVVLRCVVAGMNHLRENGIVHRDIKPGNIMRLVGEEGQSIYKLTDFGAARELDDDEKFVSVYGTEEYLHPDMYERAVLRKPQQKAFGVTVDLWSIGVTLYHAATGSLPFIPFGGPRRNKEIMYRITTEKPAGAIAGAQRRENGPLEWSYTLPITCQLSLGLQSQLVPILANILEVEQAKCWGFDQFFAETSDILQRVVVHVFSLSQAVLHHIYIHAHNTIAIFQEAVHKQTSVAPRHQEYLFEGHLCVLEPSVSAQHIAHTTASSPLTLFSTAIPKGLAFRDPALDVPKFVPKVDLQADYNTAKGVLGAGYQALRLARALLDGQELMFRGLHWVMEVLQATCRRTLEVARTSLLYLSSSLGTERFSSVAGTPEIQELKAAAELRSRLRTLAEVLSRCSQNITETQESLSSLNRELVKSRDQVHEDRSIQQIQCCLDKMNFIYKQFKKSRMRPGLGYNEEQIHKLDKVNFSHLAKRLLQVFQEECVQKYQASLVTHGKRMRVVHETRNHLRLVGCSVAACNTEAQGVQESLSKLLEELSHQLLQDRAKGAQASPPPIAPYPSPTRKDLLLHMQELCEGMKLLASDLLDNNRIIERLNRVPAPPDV
The settings on record: at 0.1 µM.

Assay [11] deals with T4, Inhibitor of nuclear factor kappa-B kinase subunit epsilon (Homo sapiens). The settings on record: at 1 µM.
Assay [12] concerns the target T5, Serine/threonine-protein kinase Nek1 (Homo sapiens) (UniProt Q96PY6).
T5 sequence (whole entry): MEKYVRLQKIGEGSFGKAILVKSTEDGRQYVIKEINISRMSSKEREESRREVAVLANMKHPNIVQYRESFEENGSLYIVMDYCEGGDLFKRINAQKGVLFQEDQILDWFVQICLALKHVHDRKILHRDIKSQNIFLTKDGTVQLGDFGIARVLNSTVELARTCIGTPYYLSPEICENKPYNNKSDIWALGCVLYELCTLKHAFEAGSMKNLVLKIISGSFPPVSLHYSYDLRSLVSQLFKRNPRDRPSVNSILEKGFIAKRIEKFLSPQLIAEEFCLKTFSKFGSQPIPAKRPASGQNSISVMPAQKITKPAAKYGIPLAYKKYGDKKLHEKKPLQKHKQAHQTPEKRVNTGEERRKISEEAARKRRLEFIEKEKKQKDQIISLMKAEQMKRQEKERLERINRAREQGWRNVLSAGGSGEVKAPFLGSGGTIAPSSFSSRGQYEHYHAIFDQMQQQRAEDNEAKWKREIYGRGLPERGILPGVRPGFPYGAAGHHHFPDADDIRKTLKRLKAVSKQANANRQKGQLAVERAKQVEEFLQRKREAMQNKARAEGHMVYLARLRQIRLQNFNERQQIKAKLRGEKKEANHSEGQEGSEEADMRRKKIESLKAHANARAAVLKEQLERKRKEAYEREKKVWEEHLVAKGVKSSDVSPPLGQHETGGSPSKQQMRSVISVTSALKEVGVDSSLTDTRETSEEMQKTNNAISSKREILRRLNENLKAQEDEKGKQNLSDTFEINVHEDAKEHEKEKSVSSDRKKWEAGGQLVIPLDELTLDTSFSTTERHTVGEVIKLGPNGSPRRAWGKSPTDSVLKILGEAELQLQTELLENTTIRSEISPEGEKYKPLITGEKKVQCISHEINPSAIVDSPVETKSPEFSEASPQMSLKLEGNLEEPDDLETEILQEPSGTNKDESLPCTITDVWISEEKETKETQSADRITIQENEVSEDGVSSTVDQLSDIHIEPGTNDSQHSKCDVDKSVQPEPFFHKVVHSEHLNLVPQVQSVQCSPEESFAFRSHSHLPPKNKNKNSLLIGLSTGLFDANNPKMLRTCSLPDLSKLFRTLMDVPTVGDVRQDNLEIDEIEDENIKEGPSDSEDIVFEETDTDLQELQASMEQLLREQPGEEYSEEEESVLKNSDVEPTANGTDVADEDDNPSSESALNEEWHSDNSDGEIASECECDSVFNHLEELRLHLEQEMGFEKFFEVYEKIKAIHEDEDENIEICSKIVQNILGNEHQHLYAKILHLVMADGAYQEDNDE
The settings on record: at 0.1 µM.

Assay [13] has as its target T5, Serine/threonine-protein kinase Nek1 (Homo sapiens). The settings on record: at 1 µM.
In assay [14] the target is T6, Serine/threonine-protein kinase Nek2 (Homo sapiens) (UniProt P51955).
T6 sequence (whole entry): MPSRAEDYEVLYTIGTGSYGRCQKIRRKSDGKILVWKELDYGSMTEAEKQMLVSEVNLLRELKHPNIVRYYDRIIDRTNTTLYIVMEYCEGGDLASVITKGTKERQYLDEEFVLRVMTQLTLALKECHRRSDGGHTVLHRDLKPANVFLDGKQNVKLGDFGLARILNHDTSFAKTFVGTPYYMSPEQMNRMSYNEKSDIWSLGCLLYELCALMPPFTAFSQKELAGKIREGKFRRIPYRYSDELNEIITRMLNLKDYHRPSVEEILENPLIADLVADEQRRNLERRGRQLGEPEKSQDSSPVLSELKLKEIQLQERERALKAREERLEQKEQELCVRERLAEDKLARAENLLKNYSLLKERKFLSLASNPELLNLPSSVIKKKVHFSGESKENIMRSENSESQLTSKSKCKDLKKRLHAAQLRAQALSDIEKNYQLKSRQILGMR
The settings on record: at 0.1 µM.

Assay [15] concerns the target T6, Serine/threonine-protein kinase Nek2 (Homo sapiens). The settings on record: at 1 µM.
In assay [16] the target is Serine/threonine-protein kinase Nek6 (Homo sapiens) (UniProt Q9HC98). The settings on record: at 0.1 µM.
Sequence of Serine/threonine-protein kinase Nek6 (Homo sapiens) (Q9HC98 whole entry): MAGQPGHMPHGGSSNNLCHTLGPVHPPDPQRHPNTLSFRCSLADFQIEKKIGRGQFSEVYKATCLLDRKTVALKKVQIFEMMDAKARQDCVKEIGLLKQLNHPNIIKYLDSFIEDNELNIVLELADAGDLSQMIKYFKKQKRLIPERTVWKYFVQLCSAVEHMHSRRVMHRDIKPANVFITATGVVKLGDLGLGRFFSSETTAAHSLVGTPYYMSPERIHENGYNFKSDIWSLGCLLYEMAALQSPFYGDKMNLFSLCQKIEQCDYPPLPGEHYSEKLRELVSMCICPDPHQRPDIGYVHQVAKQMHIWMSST
The target is the same in assay [17]. The settings on record: at 1 µM.
Assay [18] deals with Serine/threonine-protein kinase Nek7 (Homo sapiens) (UniProt Q8TDX7). The settings on record: at 0.1 µM.
Sequence of Serine/threonine-protein kinase Nek7 (Homo sapiens) (Q8TDX7 whole entry, looked up): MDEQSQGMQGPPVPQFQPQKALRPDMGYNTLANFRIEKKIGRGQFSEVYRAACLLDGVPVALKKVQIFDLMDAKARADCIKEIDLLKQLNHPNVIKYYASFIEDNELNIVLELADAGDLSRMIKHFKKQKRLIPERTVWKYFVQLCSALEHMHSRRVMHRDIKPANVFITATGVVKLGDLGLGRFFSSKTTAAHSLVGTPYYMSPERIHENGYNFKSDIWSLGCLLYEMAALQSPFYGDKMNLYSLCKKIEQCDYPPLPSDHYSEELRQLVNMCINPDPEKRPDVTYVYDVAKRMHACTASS
The target is the same in assay [19]. The settings on record: at 1 µM.
Assay [20] addresses T7, Serine/threonine-protein kinase Nek9 (Homo sapiens) (UniProt Q8TD19).
T7 sequence (whole entry): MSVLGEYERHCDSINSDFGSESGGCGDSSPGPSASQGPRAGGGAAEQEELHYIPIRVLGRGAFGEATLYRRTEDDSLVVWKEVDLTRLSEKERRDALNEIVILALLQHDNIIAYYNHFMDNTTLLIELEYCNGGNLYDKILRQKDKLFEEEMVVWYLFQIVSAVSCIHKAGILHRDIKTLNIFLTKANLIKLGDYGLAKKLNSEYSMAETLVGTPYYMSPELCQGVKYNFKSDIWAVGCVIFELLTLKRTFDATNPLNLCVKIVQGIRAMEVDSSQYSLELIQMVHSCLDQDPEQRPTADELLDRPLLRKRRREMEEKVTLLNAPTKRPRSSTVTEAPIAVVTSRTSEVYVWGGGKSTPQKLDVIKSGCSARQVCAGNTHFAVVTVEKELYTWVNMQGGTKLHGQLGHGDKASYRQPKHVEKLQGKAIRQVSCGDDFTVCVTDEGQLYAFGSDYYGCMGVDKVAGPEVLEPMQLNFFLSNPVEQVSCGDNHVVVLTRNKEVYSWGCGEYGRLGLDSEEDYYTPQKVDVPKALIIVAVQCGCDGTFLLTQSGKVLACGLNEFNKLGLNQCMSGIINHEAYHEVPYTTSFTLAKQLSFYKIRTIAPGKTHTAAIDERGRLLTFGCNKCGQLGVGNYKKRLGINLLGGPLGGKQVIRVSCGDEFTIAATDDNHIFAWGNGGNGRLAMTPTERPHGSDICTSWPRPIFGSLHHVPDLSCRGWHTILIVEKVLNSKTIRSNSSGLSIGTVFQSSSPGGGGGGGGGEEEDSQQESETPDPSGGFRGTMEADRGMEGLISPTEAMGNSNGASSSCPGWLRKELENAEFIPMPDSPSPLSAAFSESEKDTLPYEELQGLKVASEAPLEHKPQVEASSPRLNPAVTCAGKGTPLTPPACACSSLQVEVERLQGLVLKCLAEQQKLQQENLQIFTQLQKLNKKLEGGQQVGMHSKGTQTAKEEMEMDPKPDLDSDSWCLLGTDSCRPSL
The settings on record: at 0.1 µM.

Sequence of Casein kinase II subunit alpha (Homo sapiens) (P68400 whole entry, looked up): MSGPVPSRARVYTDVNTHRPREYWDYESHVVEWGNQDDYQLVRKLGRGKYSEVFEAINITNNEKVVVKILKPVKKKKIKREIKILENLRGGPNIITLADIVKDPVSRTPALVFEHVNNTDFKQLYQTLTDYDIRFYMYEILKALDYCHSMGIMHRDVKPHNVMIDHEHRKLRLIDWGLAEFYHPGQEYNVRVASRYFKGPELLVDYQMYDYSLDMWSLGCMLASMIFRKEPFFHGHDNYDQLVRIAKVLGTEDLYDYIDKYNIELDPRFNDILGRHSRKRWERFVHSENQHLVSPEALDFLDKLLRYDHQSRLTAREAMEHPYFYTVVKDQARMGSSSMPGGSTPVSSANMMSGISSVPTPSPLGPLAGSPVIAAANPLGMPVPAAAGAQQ
Sequence of Sphingosine kinase 1 (Homo sapiens) (Q9NYA1 whole entry): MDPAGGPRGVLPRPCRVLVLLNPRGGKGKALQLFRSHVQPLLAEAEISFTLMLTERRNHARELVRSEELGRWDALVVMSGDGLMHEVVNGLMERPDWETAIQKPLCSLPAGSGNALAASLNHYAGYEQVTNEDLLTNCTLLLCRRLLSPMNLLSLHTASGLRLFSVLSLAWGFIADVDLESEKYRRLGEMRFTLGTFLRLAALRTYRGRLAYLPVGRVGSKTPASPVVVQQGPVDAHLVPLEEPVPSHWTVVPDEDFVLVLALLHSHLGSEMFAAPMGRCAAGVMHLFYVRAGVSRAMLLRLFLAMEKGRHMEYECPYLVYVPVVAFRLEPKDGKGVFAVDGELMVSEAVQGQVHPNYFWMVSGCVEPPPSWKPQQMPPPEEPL

On to `CN(C)CCOc1ccc(-c2nc(-c3ccncc3)c(-c3ccc4c(c3)CC/C4=N\O)[nH]2)cc1`, for which the inhibition (as a rule, the drop in the measured response relative to a control, in per cent) was -0.62% in assay [1]; -0.49% in assay [2]; -0.4% in [3]; 3.04% in assay [4]; 7.33% in assay [5]; 6.61% in [6]. The inhibition is 7.1% in [7]; 0.93% in assay [8]; 0.86% in assay [9]; 9.22% in [10]; 7.42% in assay [11]; 0.81% in [12]. In addition, the inhibition in assay [13] stood at 5.31%; in assay [14] it was 2.72%; in assay [15], 4.52%; in assay [16], 3.81%; in assay [17], 0.68%; in assay [18], 1.62%. Further, the inhibition amounted to 2.67% in [19] and 4.08% in [20].

(Values after ChEMBL document CHEMBL1961873, “Compounds: GSK PKIS; Assays: Nanosyn kinase panel” (2012).)
